# In PubChem BioAssay (EPA / NIEHS):
# “And” between values parts separate entries of the source, which are not always exact repeats. Equal entries are not always repeated. Results filed as inconclusive are left out. The source holds several records for some structures; these can differ, active in one and inactive in another. The source made the active and inactive calls. The calls were made as follows, unless noted: active = hit-call score of the fitted dose curve at least 0.9, where 1 is the maximum; inconclusive = response in the unintended direction; inactive = score below 0.9.
# Tests used:
# [1] = biological target: Estrogen receptor (Homo sapiens) (UniProt P03372); experiment: OT_ERa_GFPERaERE_0480: Odyssey Thera (OT) 8-hour HeLa Transcription Induction Assay for Estrogen Receptor (AID 2283381; active = hit-call score of the fitted dose curve at least 0.9, where 1 is the maximum; inactive = score below 0.9)
# Sequence of Estrogen receptor (Homo sapiens) (P03372 whole entry, looked up): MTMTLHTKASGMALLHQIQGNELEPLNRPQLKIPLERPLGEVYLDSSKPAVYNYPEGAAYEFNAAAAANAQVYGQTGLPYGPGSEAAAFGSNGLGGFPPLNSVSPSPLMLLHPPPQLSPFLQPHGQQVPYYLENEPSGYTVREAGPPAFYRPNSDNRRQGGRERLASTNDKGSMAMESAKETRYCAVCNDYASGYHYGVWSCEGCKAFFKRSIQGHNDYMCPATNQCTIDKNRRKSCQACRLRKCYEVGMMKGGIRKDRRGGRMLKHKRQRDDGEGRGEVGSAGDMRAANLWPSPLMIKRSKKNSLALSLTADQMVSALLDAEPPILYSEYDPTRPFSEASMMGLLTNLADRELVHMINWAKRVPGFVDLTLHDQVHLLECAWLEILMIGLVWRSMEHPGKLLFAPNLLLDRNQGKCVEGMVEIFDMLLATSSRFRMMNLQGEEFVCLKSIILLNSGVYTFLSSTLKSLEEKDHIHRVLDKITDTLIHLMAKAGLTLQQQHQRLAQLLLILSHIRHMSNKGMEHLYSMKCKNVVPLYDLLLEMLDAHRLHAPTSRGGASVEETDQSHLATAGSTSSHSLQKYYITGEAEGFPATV
# Summary of the method: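 HeLa cells dosed with compound and imaged by fluorescence microscopy at 8 h; GFP induction from an ERE reporter quantified by high-content image analysis and fitted as gain of signal against DMSO baseline.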
# [2] = biological target: Estrogen receptor (Homo sapiens) (UniProt P03372); experiment: OT_ERa_GFPERaERE_0120: Odyssey Thera (OT) 2-hour HeLa Transcription Induction Assay for Estrogen Receptor (AID 2283382)
# Summary of the method: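 HeLa cells were dosed with test chemical and read 2 hours later for GFP-ERα/ERE-linked fluorescent protein induction by fluorescence microscopy. Gain-of-signal was fitted relative to DMSO baseline, quantified by high content image analysis.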
# [3] = biological target: Retinoic acid receptor RXR-alpha (Homo sapiens) (UniProt P19793); experiment: OT_NURR1_NURR1RXRa_0480: Odyssey Thera (OT) 8-hour HEK293T Protein Complementation Assay for Nurr1/retinoid X receptor (RXR) (AID 2283385)
# Sequence of Retinoic acid receptor RXR-alpha (Homo sapiens) (P19793 whole entry, looked up, the tested form may be a part): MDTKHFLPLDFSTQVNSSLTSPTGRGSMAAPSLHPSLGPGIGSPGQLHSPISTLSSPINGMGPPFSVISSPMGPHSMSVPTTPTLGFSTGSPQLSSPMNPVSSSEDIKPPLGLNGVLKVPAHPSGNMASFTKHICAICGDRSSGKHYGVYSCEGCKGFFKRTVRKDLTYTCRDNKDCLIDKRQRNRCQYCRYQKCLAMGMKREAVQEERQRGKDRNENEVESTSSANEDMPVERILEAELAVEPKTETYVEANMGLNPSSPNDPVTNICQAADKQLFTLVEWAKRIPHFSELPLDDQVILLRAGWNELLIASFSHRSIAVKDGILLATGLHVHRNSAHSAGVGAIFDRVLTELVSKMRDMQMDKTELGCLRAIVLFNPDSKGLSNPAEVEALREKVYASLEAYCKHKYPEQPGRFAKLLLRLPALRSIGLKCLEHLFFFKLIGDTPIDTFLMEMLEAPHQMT
# Summary of the method: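 HEK293T cells expressing Nurr1 and RXRα fused to reporter fragments were dosed with compound for 8 hours. Complex formation was read as fluorescence intensity and analysed as gain of signal against DMSO as baseline.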
# [4] = biological target: Retinoic acid receptor RXR-alpha (Homo sapiens) (UniProt P19793); experiment: OT_NURR1_NURR1RXRa_1440: Odyssey Thera (OT) 24-hour HEK293T Protein Complementation Assay for Nurr1/retinoid X receptor (RXR) (AID 2283386)
# Summary of the method: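 HEK293T cells were dosed with compound and read 24 h later by fluorescence intensity in a protein-fragment complementation format, where Nurr1–RXRα interaction reconstitutes a split reporter. Activity was fitted as gain of signal relative to DMSO baseline.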
# [5] = biological target: Peroxisome proliferator-activated receptor gamma (Homo sapiens) (UniProt P37231); experiment: OT_PPARg_PPARgSRC1_0480: Odyssey Thera (OT) 8-hour Protein-Complementation Assay for Peroxisome Proliferator-activated Receptor Gamma / SRC-1 Co-activator (AID 2283387);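 also: nuclear to cytoplasmic split Venus YFP fluorescence ratio reporting PPARg SRC-1 interaction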
# Sequence of Peroxisome proliferator-activated receptor gamma (Homo sapiens) (P37231 whole entry, looked up, the tested form may be a part): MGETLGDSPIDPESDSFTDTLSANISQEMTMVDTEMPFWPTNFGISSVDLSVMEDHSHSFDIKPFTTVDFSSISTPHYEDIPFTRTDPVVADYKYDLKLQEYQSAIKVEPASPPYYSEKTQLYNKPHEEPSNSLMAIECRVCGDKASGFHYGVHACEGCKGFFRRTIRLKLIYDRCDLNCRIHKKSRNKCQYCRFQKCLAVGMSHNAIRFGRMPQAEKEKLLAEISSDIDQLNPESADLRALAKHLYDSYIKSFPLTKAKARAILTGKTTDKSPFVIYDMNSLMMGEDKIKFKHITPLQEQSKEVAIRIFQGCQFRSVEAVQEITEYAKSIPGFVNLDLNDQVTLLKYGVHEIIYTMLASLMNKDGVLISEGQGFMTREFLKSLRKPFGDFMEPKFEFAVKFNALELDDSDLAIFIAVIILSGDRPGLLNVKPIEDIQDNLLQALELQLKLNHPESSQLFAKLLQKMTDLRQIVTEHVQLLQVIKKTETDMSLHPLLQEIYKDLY
# Summary of the method: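 Protein-fragment complementation of split Venus YFP reports PPARg/SRC-1 interaction in HEK293T (transfected 48 h before treatment), exposed 8 h. Readout: N/C fluorescence ratio at 488 nm from imaging, Draq5 for segmentation, positive fit relative to DMSO.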
# [6] = biological target: Peroxisome proliferator-activated receptor gamma (Homo sapiens) (UniProt P37231); experiment: OT_PPARg_PPARgSRC1_1440: Odyssey Thera (OT) 24-hour Protein-Complementation Assay for Peroxisome Proliferator-activated Receptor Gamma/ SRC-1 Co-activator (AID 2283388);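 also: nuclear to cytoplasmic ratio of reconstituted Venus YFP fluorescence in fixed imaged cells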
# Summary of the method: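 Transient HEK293T, YFP fragments 1-158/159-239 (mutant IFP1/IFP2) fused to PPARg/SRC-1; 24 h dosing; fix 4% formaldehyde, Draq5; Opera imaging 488/635 nm; N/C ratio, gain vs DMSO.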
# [7] = biological target: Estrogen receptor beta (Homo sapiens) (UniProt Q92731); experiment: OT_ER_ERbERb_1440: Odyssey Thera (OT) 24-hour HEK293T Protein-Complementation Assay for Estrogen Receptor-beta/-beta Homodimer (AID 2283380);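 also: fluorescence gain from ER beta LBD homodimer complementation read by laser scanning cytometry; scored as signal increase over DMSO baseline for both agonists and antagonists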
# Sequence of Estrogen receptor beta (Homo sapiens) (Q92731 whole entry, looked up, the tested form may be a part): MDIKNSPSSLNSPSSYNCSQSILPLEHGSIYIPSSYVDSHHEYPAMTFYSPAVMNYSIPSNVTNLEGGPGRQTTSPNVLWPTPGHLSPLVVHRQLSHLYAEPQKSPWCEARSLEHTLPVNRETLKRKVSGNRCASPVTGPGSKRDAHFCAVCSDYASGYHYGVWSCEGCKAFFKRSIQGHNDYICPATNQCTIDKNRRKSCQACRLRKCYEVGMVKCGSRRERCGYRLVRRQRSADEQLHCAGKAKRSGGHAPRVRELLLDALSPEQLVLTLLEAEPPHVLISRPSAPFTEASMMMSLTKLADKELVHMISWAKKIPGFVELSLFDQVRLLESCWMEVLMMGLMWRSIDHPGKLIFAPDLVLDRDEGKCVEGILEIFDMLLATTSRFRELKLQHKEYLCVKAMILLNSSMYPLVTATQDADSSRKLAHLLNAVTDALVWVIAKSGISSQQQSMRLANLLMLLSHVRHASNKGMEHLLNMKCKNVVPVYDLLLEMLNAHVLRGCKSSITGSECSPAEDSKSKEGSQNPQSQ
# Summary of the method: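 Fluorescence increase, nuclear for agonists or whole-cell for antagonists, relative to DMSO vehicle, quantified by laser scanning cytometer after fixation and Draq5 staining. Readout from 24 h treatment of HEK293T cells carrying complementation-paired ER beta LBD (aa 310-547).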
# [8] = CEETOX_H295R_11DCORT: CeeTox H295R High-throughput Steroidogenesis Assay for 11-Deoxycortisol (11DCORT) (AID 2283432; active = hit-call score of the fitted dose curve at least 0.9, where 1 is the maximum; inactive = score below 0.9;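 as to AC50: 11-deoxycortisol secreted into the medium measured by LC-MS/MS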); settings: actives raise or lower the signal
# Summary of the method: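 Human adrenal H295R cells were prestimulated with 10 uM forskolin for 48 h, then exposed to test chemical (0.1% DMSO final) for 48 h. Medium 11-deoxycortisol was quantified by MTBE extraction and HPLC-MS/MS; bidirectional fitting relative to DMSO.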
# [9] = CEETOX_H295R_OHPREG: CeeTox H295R High-throughput Steroidogenesis Assay for OH-Pregnenolone (OHPREG) (AID 2283434; active = hit-call score of the fitted dose curve at least 0.9, where 1 is the maximum; inactive = score below 0.9); settings: actives raise or lower the signal
# Summary of the method: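 Hormone levels in spent medium were measured by tandem mass spectrometry following liquid-liquid extraction. Cells (H295R) had been forskolin-stimulated (10 uM, 48 h) before a 48 h chemical exposure at 0.1% DMSO, with activity fitted in both directions against DMSO.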
# [10] = CEETOX_H295R_OHPROG: CeeTox H295R High-throughput Steroidogenesis Assay for OH-Progesterone (OHPROG) (AID 2283435; active = hit-call score of the fitted dose curve at least 0.9, where 1 is the maximum; inactive = score below 0.9); settings: actives raise or lower the signal
# Summary of the method: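 H295R human adrenal cells were prestimulated 48 h with 10 uM forskolin, then exposed 48 h to test chemical (0.1% DMSO final). 17alpha-hydroxyprogesterone in medium was measured by HPLC-MS/MS after MTBE extraction; bidirectional fitting vs DMSO.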
# [11] = CEETOX_H295R_CORTIC: CeeTox H295R High-throughput Steroidogenesis Assay for Corticosterone (CORTIC) (AID 2283437; active = hit-call score of the fitted dose curve at least 0.9, where 1 is the maximum; inactive = score below 0.9;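 also: corticosterone secreted into medium quantified by mass spectrometry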); settings: actives raise or lower the signal
# Summary of the method: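 Corticosterone secreted into medium is measured by reverse-phase HPLC with tandem MS following liquid-liquid extraction. Cells are forskolin-stimulated (10 uM, 48 h) before 48 h test exposure; activity fitted in both directions against DMSO.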
# [12] = CEETOX_H295R_CORTISOL: CeeTox H295R High-throughput Steroidogenesis Assay for Cortisol (AID 2283438; active = hit-call score of the fitted dose curve at least 0.9, where 1 is the maximum; inactive = score below 0.9;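 also: cortisol secreted into medium quantified by LC-MS/MS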); settings: actives raise or lower the signal
# Summary of the method: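 H295R human adrenal cells were prestimulated 48 h with 10 uM forskolin, then exposed 48 h to test chemical (0.1% DMSO final). Medium cortisol was quantified by HPLC-MS/MS after MTBE extraction; bidirectional fitting relative to DMSO baseline.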
# [13] = CEETOX_H295R_ESTRADIOL: CeeTox H295R High-throughput Steroidogenesis Assay for Estradiol (AID 2283440; active = hit-call score of the fitted dose curve at least 0.9, where 1 is the maximum; inactive = score below 0.9;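 also: estradiol secreted into medium quantified by LC-MS/MS after dansyl derivatisation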); settings: actives raise or lower the signal
# Summary of the method: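 Following OECD 456 with minor changes, H295R cells received 10 uM forskolin for 48 h and then test chemical for 48 h. Hormone output was read by HPLC-MS/MS, with cytotoxic concentrations diluted until MTT viability reached ≥70%.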
# [14] = CEETOX_H295R_ESTRONE: CeeTox H295R High-throughput Steroidogenesis Assay for Estrone (AID 2283441; active = hit-call score of the fitted dose curve at least 0.9, where 1 is the maximum; inactive = score below 0.9;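 also: estrone secreted into medium measured by LC-MS/MS after dansyl derivatization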); settings: actives raise or lower the signal
# Summary of the method: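 H295R cells; 48 h forskolin (10 uM) prestimulation; 48 h compound exposure, 0.1% DMSO final. Medium estrone: MTBE extraction, dansyl derivatization, HPLC-MS/MS. Bidirectional fit vs DMSO.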
# [15] = CEETOX_H295R_PROG: CeeTox H295R High-throughput Steroidogenesis Assay for Progesterone (PROG) (AID 2283442; active = hit-call score of the fitted dose curve at least 0.9, where 1 is the maximum; inactive = score below 0.9;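 as to AC50: human H295R adrenal cells primed with 10 µM forskolin before dosing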); settings: actives raise or lower the signal
# Summary of the method: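 Adrenal H295R line, forskolin-stimulated (10 uM, 48 h) before dosing. 48 h exposure, 0.1% DMSO vehicle. Secreted progesterone by reverse-phase HPLC with ESI+ MS/MS quantification; DMSO-normalised bidirectional curve fit.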
# [16] = CEETOX_H295R_ANDR: CeeTox H295R High-throughput Steroidogenesis Assay for Androstenedione (ANDR) (AID 2283436; active = hit-call score of the fitted dose curve at least 0.9, where 1 is the maximum; inactive = score below 0.9); settings: actives raise or lower the signal
# Summary of the method: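 Read-out is androstenedione secreted into medium, measured by tandem mass spectrometry after liquid-liquid extraction. Cells were H295R, dosed for 48 h per modified OECD 456; activity fitted in both directions relative to DMSO.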
# [17] = read-out: Tumor necrosis factor receptor superfamily member 6 (Homo sapiens) (UniProt P25445); experiment: LTEA_HepaRG_FAS: Life Technologies and Expression Analysis (LTEA) Assay for Fas cell surface death receptor (FAS) using HepaRG (AID 2283447; active = hit-call score of the fitted dose curve at least 0.9, where 1 is the maximum; inactive = score below 0.9); settings: mRNA level, 48 h; actives raise or lower the signal
# Summary of the method: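 FAS transcript level was measured by TaqMan qRT-PCR against three housekeeping genes after 48 h chemical exposure. Cells were HepaRG, 0.5% DMSO vehicle, with a top concentration of 100 uM and half-log dilutions over eight points, in duplicate.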
smiles,measurement,setting,value
O=C(O)C1=NN(c2ccc(S(=O)(=O)O)cc2)C(=O)C1,outcome,[1],inactive
same,outcome,[2],inactive
same,outcome,[3],inactive
same,outcome,[4],inactive
same,outcome,[5],inactive
same,outcome,[6],inactive
CC(C)N(c1ccccc1)C(C)C,outcome,[7],inactive
same,outcome,[1],inactive
same,outcome,[2],inactive
same,outcome,[4],inactive
same,outcome,[6],inactive
C=CC(C)CCCC(C)(C)O (stereo unspecified),outcome,[7],inactive
same,outcome,[1],inactive
same,outcome,[2],inactive
same,outcome,[4],inactive
same,outcome,[5],inactive
same,outcome,[6],inactive
O=C(OCc1ccccc1)c1ccccc1O,AC50,[7],49.7 µM (active)
same,outcome,[1],inactive
same,outcome,[2],inactive
same,outcome,[8],inactive
same,outcome,[9],inactive
same,AC50,[10],50 µM (active)
same,outcome,[11],inactive
same,outcome,[12],inactive
same,outcome,[13],inactive
same,outcome,[14],inactive
same,AC50,[15],50 µM (active)
CC(=N[Si](C)(C)C)O[Si](C)(C)C,outcome,[8],inactive
same,outcome,[9],inactive
same,outcome,[10],inactive
same,outcome,[16],inactive
same,outcome,[11],inactive
same,outcome,[12],inactive
same,outcome,[15],inactive
OCCCO,outcome,[8],inactive
same,outcome,[9],inactive
same,outcome,[10],inactive
same,outcome,[16],inactive
same,outcome,[11],inactive
same,outcome,[12],inactive
same,outcome,[13],inactive
same,outcome,[14],inactive
same,outcome,[15],inactive
O=C(c1ccc(OCCN2CCCCC2)cc1)c1c(-c2ccc(O)cc2)sc2cc(O)ccc12,AC50,[3],11.9 µM (active)
same,outcome,[3],inactive
same,AC50,[4],11.9 µM (active) and 11.8 µM (active)
same,outcome,[4],inactive
same,outcome,[6],inactive
same,outcome,[8],inactive
same,AC50,[9],0.35 µM (active)
same,outcome,[10],inactive
same,outcome,[11],inactive
same,outcome,[12],inactive
same,outcome,[15],inactive
same,outcome,[17],inactive
C=C(C)C(=O)OCCC(C)OC(=O)C(=C)C (stereo unspecified),outcome,[1],inactive
same,outcome,[2],inactive
same,outcome,[3],inactive
same,outcome,[4],inactive
O=C(O)c1ccccc1O,outcome,[1],inactive
same,outcome,[2],inactive
same,outcome,[3],inactive
same,outcome,[4],inactive
same,outcome,[5],inactive
same,outcome,[6],inactive
C[C@]12CC[C@@H]3c4ccc(O)cc4CC[C@H]3[C@@H]1CC[C@@H]2O,outcome,[3],inactive
same,outcome,[4],inactive
same,outcome,[6],inactive
same,AC50,[8],4.37 µM (active)
same,AC50,[9],1.57 µM (active)
same,outcome,[10],inactive
same,AC50,[11],0.479 µM (active)
same,AC50,[12],2.63 µM (active)
same,AC50,[15],5 µM (active)
same,outcome,[17],inactive
CC1=CCC(C(C)C)=CC1,outcome,[1],inactive
same,outcome,[2],inactive
same,outcome,[3],inactive
same,outcome,[4],inactive
CC/C(=C(\c1ccccc1)c1ccc(OCCN(C)C)cc1)c1ccccc1,AC50,[3],11.5 µM (active)
same,AC50,[4],10.4 µM (active) and 11.5 µM (active)
same,outcome,[5],inactive
same,outcome,[6],inactive
same,AC50,[8],0.136 µM (active)
same,outcome,[8],inactive
same,AC50,[9],0.311 µM (active)
same,outcome,[9],inactive
same,AC50,[10],0.161 µM (active)
same,outcome,[10],inactive
same,outcome,[11],inactive
same,outcome,[12],inactive
same,AC50,[15],0.141 µM (active)
same,outcome,[15],inactive
same,AC50,[17],71.4 µM (active)
same,outcome,[17],inactive
